Our source for the composite z-score, composite Z-score and z-score values is PubChem BioAssay.

Active and inactive are the calls of the source.

One assay addresses Albumin (Bos taurus) (UniProt P02769). Put plainly: compounds binding labelled BSA control protein – biochemical, small-molecule microarray, Alexa647 label, 635/667 nm fluorescence, artefact control for SMM control protein annotation, profiling panel (AID 1118).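 Also: score merges 667 nm emission intensity and signal-to-noise per printed compound spot.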 Conditions: BSA-A647 binding, fluorescence 635 nm, higher = more signal.
The nature of assay [1]: probe aXIP binding to arrayed compounds – biochemical, NeuroSMM set, 635/667 nm fluorescence, primary screen (AID 1119).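 Also: probe is the protein aXip251-270 applied at 1 µg/mL to compound-printed slides; binding of probe to printed compounds measured as 667 nm fluorescence plus signal to noise.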 The following applies: small-molecule microarray, higher = more signal, called active from +8 up or from −8 down.
Assay [2] can be described thus: probe aNOTCH3 binding on compound microarray – biochemical, small-molecule microarray, 635/667 nm fluorescence, primary screen (AID 1120).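 Also: probe is a biotin-tagged antibody raised against NOTCH3 rather than NOTCH3 protein; score merges spot fluorescence near 667 nm with spot signal to noise.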 Conditions: higher = more signal.
Assay [3] in a line: probe aNOTCH2 binding on compound microarray – biochemical, small-molecule microarray, 635/667 nm fluorescence, primary screen (AID 1121).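 Also: score merges feature fluorescence read at 667 nm with its signal to noise.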 The following applies: higher = more signal.
The target of assay [4] is Carbonic anhydrase 2 (Homo sapiens) (UniProt P00918). Nature of the assay: compounds binding carbonic anhydrase 2 – biochemical, small-molecule microarray, Alexa647-labelled CAII, profiling panel (AID 1122). The following applies: CAII-A647 binding fluorescence, higher = more signal.
A short description of assay [5]: COS7 lysate on small-molecule microarray, probe aHis, 635 nm (AID 1123).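 Also: z-score combines 667nm fluorescence intensity with signal-to-noise per printed compound spot.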 Conditions: COS7 cell lysate, fluorescence, higher = more signal.
A short description of assay [6]: probe aLAP1 signal on lysate-treated microarray – cell lysate, small-molecule microarray, COS7 lysate, primary screen (AID 1124).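 Also: lysate comes from COS7 cells expressing LAP1 and is applied at 0.3 µg/mL; score merges spot fluorescence near 667 nm with signal-to-noise over triplicate slides.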 The following applies: probe aLAP1, fluorescence, higher = more signal.
The next assay has as its system Sam68 (KHDRBS1). Nature of the assay: compounds binding KHDRBS1 protein – biochemical, small-molecule microarray, 635 nm fluorescence, primary screen (AID 1125).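 Also: score merges 667 nm channel intensity with signal to noise over triplicate slides.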 The following applies: higher = more signal.
The test system of assay [7] is Chordin-like protein 2 (CHRDL2). Put plainly: compounds binding chordin-like 2 – biochemical, small-molecule microarray, 635 nm fluorescence, primary screen (AID 1126).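 Also: printed compound slides probed with Chrdl2 protein at 4 µg/mL for 1 h at 4 C; score merges 667 nm emission intensity with signal to noise over three replicate slides.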 The following applies: fluorescence 635 nm, higher = more signal.
Assay [8] concerns the target Concanavalin-A (Canavalia ensiformis) (UniProt P02866). Nature of the assay: compounds binding concanavalin A lectin – biochemical, small-molecule microarray, Alexa647 label, 635 nm, artefact control for SMM control protein annotation, primary screen (AID 1127).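 Also: z combines 667 nm emission intensity with signal-to-noise across three replicate slides.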 Conditions: ConA-A647 binding fluorescence, higher = more signal.
The nature of assay [9]: compounds binding Alexa647 anti-His antibody – biochemical, small-molecule microarray, 635 nm fluorescence, artefact control for SMM control protein annotation, primary screen (AID 1128).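 Also: score merges feature fluorescence with signal-to-noise for each printed compound spot.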 Conditions: higher = more signal.
For assay [10], the system named is Human papillomavirus type 1a E7 protein (residues 1-88). Put plainly: HPV1a E7 small-molecule binders, primary screen, biochemical, small-molecule microarray, residues 1-88, 635 nm (AID 1129). The following applies: small-molecule microarray binding, fluorescence 635 nm; higher = more signal.
In assay [11] the target is Focal adhesion kinase 1 (Homo sapiens) (UniProt Q05397). Nature of the assay: PTK2 protein binding on printed compound slides – biochemical, small-molecule microarray, 635/667 nm fluorescence, BSA, DTT, primary screen (AID 1130).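 Also: composite of spot emission at 667 nm and signal to noise over triplicate slides.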 Conditions: 635 nm fluorescence, higher = more signal.
Assay [12] deals with Fibrinogen (Alexa647-labelled). Put plainly: Alexa647-fibrinogen binding to printed small molecules – biochemical, small-molecule microarray, 635/667 nm fluorescence, artefact control for SMM control-protein annotation, profiling panel (AID 1131).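 Also: z-score merges 667 nm fluorescence with per-spot signal-to-noise over triplicate slides.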 The following applies: fibrinogen-A647 binding fluorescence, higher = more signal.
For assay [13], the target named is Follistatin (Homo sapiens) (UniProt P19883). Put plainly: FST protein binding to printed compounds – biochemical, small-molecule microarray, 635/667 nm fluorescence, primary screen (AID 1132). The following applies: 635 nm fluorescence, higher = more signal.
Assay [14] deals with Fibroblast growth factor 2 (Homo sapiens) (UniProt P09038). Put plainly: basic fibroblast growth factor binding to printed compounds – biochemical, small-molecule microarray, 635/667 nm fluorescence, primary screen (AID 1133). The following applies: FGF2, fluorescence 635/667, higher = more signal.
The nature of assay [15]: JC-1 mitochondrial potential readout, lung cancer cells – cell-based, A549, JC-1 fluorescence, basal, 24 h, 100 nL, profiling panel (AID 1138).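 Also: A549 lung adenocarcinoma cells under basal conditions with no added stimulus; test concentration not given here.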 The following applies: higher = more signal.
Another assay deals with Lefty1. Nature of the assay: Lefty1 protein binding to printed compounds – biochemical, small-molecule microarray, 635/667 nm fluorescence, primary screen (AID 1139). The following applies: fluorescence 635/667, higher = more signal.
Assay [16] has as its system wheat germ agglutinin (Triticum aestivum), Alexa647-labelled. Put plainly: Alexa647-WGA lectin binding to printed small molecules – biochemical, small-molecule microarray, 635/667 nm fluorescence, artefact control for SMM control-protein annotation, profiling panel (AID 1140).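 Also: score merges 667 nm feature emission with signal to noise over triplicate slides.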 The following applies: WGA-A647 binding, 635 nm fluorescence, higher = more signal.
Assay [17] deals with Luciferin 4-monooxygenase (Photinus pyralis) (UniProt P08659). Nature of the assay: inhibition of purified Photinus pyralis luciferase – biochemical, luminescence, purified enzyme, 2006 set, primary screen (AID 1141).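 Also: cell-free assay with purified firefly luciferase at 100 ng per well in PBS; test concentration not given here.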 The following applies: purified firefly luciferase, SteadyGlo luminescence, 30 min; higher = more signal, called active from +8 up or from −8 down.
Chain of Luciferin 4-monooxygenase (Photinus pyralis) (P08659 whole entry, looked up): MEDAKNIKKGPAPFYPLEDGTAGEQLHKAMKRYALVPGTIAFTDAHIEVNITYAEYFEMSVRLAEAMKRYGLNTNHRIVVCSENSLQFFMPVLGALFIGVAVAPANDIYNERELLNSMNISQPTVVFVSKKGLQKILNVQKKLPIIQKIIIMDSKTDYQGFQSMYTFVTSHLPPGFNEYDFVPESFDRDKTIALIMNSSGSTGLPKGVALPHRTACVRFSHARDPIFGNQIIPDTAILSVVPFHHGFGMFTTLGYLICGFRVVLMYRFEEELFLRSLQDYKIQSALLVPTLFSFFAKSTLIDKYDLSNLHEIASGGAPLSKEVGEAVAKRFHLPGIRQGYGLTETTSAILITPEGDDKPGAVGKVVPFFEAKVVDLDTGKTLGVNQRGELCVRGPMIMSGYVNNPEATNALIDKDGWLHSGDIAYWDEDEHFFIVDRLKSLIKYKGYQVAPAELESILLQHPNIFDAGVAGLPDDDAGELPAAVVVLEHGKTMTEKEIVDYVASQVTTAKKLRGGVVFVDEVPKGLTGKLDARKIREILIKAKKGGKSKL

Chain of Fibroblast growth factor 2 (Homo sapiens) (P09038 whole entry, looked up): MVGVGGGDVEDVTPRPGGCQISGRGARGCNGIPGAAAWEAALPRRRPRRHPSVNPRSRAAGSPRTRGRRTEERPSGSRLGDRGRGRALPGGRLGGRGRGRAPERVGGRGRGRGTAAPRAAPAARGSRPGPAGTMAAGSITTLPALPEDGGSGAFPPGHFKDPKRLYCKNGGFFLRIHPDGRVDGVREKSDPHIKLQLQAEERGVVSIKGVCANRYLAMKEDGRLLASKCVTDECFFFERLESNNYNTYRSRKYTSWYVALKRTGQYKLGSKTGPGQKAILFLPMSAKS
Chain of Focal adhesion kinase 1 (Homo sapiens) (Q05397 whole entry, looked up): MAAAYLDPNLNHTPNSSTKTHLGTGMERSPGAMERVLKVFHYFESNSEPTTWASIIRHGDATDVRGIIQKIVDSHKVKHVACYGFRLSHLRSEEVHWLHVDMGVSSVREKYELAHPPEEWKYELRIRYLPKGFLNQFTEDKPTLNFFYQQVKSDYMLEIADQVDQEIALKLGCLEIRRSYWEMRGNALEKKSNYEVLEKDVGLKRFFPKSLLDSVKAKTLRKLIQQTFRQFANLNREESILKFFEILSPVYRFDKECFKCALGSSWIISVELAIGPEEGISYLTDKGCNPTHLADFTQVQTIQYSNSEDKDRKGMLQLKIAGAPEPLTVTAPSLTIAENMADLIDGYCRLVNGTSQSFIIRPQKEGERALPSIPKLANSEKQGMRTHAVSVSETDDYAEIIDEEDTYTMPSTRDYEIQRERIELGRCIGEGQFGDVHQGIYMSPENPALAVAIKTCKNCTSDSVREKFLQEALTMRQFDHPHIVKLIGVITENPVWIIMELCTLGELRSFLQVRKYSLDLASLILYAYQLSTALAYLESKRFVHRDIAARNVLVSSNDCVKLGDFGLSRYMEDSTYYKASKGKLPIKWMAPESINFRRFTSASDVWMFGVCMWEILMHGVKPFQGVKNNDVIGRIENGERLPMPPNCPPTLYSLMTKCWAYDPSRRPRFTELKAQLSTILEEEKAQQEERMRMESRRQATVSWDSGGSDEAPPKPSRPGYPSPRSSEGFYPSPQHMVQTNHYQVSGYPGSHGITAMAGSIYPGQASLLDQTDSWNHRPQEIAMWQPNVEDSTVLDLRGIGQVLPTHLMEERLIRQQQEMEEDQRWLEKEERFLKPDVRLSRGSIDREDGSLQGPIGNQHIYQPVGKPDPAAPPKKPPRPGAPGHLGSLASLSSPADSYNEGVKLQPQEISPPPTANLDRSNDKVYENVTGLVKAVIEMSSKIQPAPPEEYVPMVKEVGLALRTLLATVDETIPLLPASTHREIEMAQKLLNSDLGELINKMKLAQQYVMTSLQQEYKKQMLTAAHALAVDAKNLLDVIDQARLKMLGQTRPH
Chain of Follistatin (Homo sapiens) (P19883 whole entry, looked up): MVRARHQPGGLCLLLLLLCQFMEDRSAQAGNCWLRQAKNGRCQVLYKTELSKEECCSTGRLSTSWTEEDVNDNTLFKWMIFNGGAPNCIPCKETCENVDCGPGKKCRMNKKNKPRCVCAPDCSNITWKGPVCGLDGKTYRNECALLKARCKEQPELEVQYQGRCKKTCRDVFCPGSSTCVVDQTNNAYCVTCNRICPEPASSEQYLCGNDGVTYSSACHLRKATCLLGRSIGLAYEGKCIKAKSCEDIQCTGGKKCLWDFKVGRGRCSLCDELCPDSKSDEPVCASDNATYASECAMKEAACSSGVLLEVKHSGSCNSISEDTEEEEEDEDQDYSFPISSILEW
Chain of Concanavalin-A (Canavalia ensiformis) (P02866 whole entry, looked up): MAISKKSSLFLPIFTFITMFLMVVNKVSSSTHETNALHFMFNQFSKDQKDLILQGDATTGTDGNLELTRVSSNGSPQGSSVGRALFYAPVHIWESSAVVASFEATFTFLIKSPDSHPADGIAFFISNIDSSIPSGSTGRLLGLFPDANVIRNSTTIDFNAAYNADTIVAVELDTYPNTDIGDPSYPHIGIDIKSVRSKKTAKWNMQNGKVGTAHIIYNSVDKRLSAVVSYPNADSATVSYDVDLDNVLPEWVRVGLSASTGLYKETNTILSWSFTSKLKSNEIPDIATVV
Chain of Albumin (Bos taurus) (P02769 whole entry, looked up): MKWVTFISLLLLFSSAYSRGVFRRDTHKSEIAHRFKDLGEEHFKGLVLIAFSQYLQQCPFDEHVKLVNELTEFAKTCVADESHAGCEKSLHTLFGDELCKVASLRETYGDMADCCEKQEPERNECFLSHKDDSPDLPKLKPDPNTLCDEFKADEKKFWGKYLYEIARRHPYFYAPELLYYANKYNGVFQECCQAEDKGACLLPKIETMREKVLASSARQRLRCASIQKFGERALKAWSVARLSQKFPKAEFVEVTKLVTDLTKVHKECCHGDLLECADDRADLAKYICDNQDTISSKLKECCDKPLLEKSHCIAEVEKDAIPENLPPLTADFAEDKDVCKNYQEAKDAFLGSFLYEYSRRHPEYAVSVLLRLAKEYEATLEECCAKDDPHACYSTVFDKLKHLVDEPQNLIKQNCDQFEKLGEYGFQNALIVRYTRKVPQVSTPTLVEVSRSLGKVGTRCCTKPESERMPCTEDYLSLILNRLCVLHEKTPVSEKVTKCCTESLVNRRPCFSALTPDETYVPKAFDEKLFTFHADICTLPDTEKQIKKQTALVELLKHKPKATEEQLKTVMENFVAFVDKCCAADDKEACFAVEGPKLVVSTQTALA

With `CC(C)=CCN[C@H](CO)c1ccccc1`, the composite z-score is -0.0472 with Albumin (Bos taurus); -0.0122 in assay [2]; -0.14 in [3]; -0.115 in assay [4]; 0.0524 in assay [5]; -0.021 in assay [6]. For the same compound, the composite z-score in the assay with Sam68 (KHDRBS1) was -0.127; in assay [7], 0.218; in assay [8], 0.0857; in assay [9], -0.23; in assay [10], -0.341; in assay [11], -0.0383. Moreover, the composite z-score in assay [12] was 0.118; in [13] it was 0.546; in assay [14], 0.314; in the assay with Lefty1, 0.564; in [16] it was -0.246. Moreover, the composite Z-score in assay [1] was -0.139 (inactive). In addition, the z-score in assay [15] is -0.989; in assay [17], 0.765 (inactive).

Take `C=CCNC(=O)[C@H]1[C@@H]2C(=O)O[C@@H](c3ccccc3)[C@@H](c3ccccc3)N2[C@@H](c2ccccc2OCCO)[C@]12C(=O)Nc1ccc(C#CCCO)cc12`: the composite z-score in the assay with Albumin (Bos taurus) is -0.066; in assay [2], -0.214; in assay [3] it was -0.137; in assay [4] it was 0.423; in [5], 1.06; in [6], 0.0894. Moreover, the composite z-score in the assay on Sam68 (KHDRBS1) was -0.0891; in assay [7], -0.0022; in assay [8], 0.801; in assay [9], 1.12; in assay [10] it was -0.231; in assay [11] it was 0.191. The composite z-score is -0.205 in assay [12]; 0.0804 in [13]; 2.05 in assay [14]; -0.376 with Lefty1; -0.0387 in assay [16]. Further, in [1], the composite Z-score is 0.313 (inactive). Also, the z-score in [15] was 0.582; in [17], -0.412 (inactive).

On to `COc1ccc(/C=C/C=O)cc1`, for which the composite z-score in the assay with Albumin (Bos taurus) is -0.85; in assay [2] it was -0.0032; in [3], -0.0468; in assay [4], -0.206; in assay [5], -0.513; in assay [6], 0.0998. For the same compound, the composite z-score in the assay with Sam68 (KHDRBS1) is -0.235; in assay [7], 0.309; in [8], -0.415; in assay [9] it was 0.0874; in [10], -0.238; in assay [11], -0.0113. In addition, the composite z-score in [12] was -1.76; in assay [13], 0.853; in assay [14] it was 0.138; in the assay on Lefty1, 0.321; in assay [16], -0.367. Further, in [1], the composite Z-score was -0.174 (inactive). The z-score in assay [15] is 0.769; in assay [17], -0.756 (inactive).

For `C=C(CCCC)/C(=C/C[C@H](OC(=O)c1ccncc1)c1ccccc1OCCO)c1cnc2ccccc2c1`, the composite z-score in the assay with Albumin (Bos taurus) was 0.0803; in assay [2], 0.0259; in assay [3], -0.182; in assay [4], 0.862; in assay [5], 1.25; in assay [6], 0.406. Also, the composite z-score was 1.16 in the assay on Sam68 (KHDRBS1); 0.66 in assay [7]; 1.14 in assay [8]; 0.997 in assay [9]; 1.08 in assay [10]; 0.166 in [11]. Further, the composite z-score in [12] came to 0.47; in assay [13], 1.27; in assay [14], 0.912; in the assay with Lefty1, 1.14; in [16], 1.14. Also, the composite Z-score in [1] is -0.153 (inactive). Further, the values for the z-score in [15] and in [17] were 0.957 and -0.372 (inactive), respectively.

Regarding `COc1ccccc1CN1C(=O)c2ccccc2[C@@]2(Cc3ccccc3N(CC(C)C)C2=O)[C@@H]1c1ccc(CO)cc1`, the composite z-score was -0.119 in the assay with Albumin (Bos taurus); -0.211 in assay [2]; -0.143 in assay [3]; -0.137 in assay [4]; 0.19 in assay [5]; 0.249 in assay [6]. Also, the composite z-score in the assay on Sam68 (KHDRBS1) was 0.253; in assay [7] it was -0.238; in [8], 0.277; in assay [9], -0.259; in assay [10] it was -0.827; in assay [11], -0.362. Besides, the composite z-score was -0.705 in assay [12]; -0.114 in assay [13]; -0.556 in assay [14]; -0.0355 in the assay with Lefty1; -0.219 in assay [16]. For the same compound, in assay [1], the composite Z-score was 0.188 (inactive). The z-score in assay [15] is 0.379; in [17] it was -0.35 (inactive).

For the compound `COC(=O)[C@@]1(Cc2ccccc2)[C@H]2c3cc(C(=O)N4CCCC4)n(Cc4ccc(S(C)(=O)=O)cc4)c3C[C@H]2CN1C(=O)c1ccccc1`, the composite z-score with Albumin (Bos taurus) is 1.12; in [2] it was 0.511; in [3], -0.173; in [4], 0.902; in assay [5] it was 1.92; in assay [6], 0.559. In addition, the composite z-score was 1.29 in the assay with Sam68 (KHDRBS1); -0.832 in [7]; 0.978 in assay [8]; 1.27 in [9]; 1.27 in assay [10]; 2.05 in assay [11]. Further, the composite z-score in assay [12] is 1; in [13], 1.03; in assay [14], -0.771; in the assay on Lefty1, -0.07; in [16], 1.08. For the same compound, the composite Z-score in assay [1] was 0.971 (inactive). In addition, the z-score is 0.687 in assay [15] and 1.3 (inactive) in assay [17].
